Experimental data as given in PubChem BioAssay AID1745849 (National Center for Advancing Translational Sciences (NCATS), 2022).
The whole screen tested about 2,100 compounds, of which about 320 (15%) were called active. About 52% were inconclusive and are not listed. Some of the results follow. A number with no mark means an inactive call. Calls come from the whole dose curve; as a rule, active = well fitted cell-killing curve with a large enough effect; inconclusive = small, poorly fitted or top-dose-only effect, or effect the other way; inactive = flat fitted curve, though single readings scatter.

Assay: Viability Counterscreen for CMV-Luciferase Assay of Inhibitors of ATXN expression; note: nearly all actives have a fitted effect of over 55% in size
Details: HEK-293 CMV-luciferase cells viability, protease fluorescence, 24 h; activity change, negative = cytotoxicity: at the top concentration
Summary of the method: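 Cells: HEK-293/CMV-luc in phenol-red-free DMEM, 2 hr settle. Cpd dose, 24 hr, 37 °C, 5% CO2. Viability: Gly-Phe-AFC 25 uM final, 30 min, fluor. Then SteadyGlo, 5 min RT, lumin.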
% is set by controls: 0 for no effect and ±100 for the full control effect; potency is the fitted concentration of half-maximal effect.

Compound | activity change, negative = cytotoxicity | Potency
NS(=O)(=O)c1ccc(Sc2nc3ccccc3s2)c([N+](=O)[O-])c1 | -19.9% | –
N#C/C(=C\c1cccc([N+](=O)[O-])c1)C(=O)NCc1ccc(Cl)cc1 | – | 3.55 µM (active)
O=C(C1CC(=O)N(c2ccc3c(c2)OCCO3)C1)N1CCN(c2ccccc2)CC1 (configuration not stated) | 1.88% | –
O=C(NNC(=O)C(c1ccccc1)c1ccccc1)c1ccccn1 | – | 10 µM (active)
Cc1cc(/C=N/n2cnnc2)c(C)n1-c1ccc(OCc2ccc(Cl)cc2Cl)cc1 | – | 28.2 µM (active)
CC(=O)c1c(C)[nH]c(C(=O)Nc2nc(-c3ccc(-c4ccccc4)cc3)cs2)c1C | – | 11.2 µM (active)
CC(C)(C)c1ccc(OCCCC(=O)NNC(=O)c2ccccc2O)cc1 | – | 25.1 µM (active)
C/C(=N\Nc1cc(N2CCOCC2)nc(C)n1)c1cccc([N+](=O)[O-])c1 | -2.94% | –
CN(C)CCCNC(=O)/C=C/c1ccc(OCc2c(F)cccc2Cl)cc1 | -26.6% [at 57.5 µM] | –
COCCCNCCCOc1ccc(Cl)cc1C(C)(C)C | – | 25.1 µM (active)
CCCC[C@@H](CNC)NC[C@H](NCCCCC1CCCCC1)C(C)C | – | 28.2 µM (active)
C=CCOC(=O)C1=C[C@@H](c2ccc3c(c2)OCO3)C[C@@H](OCCCCO)O1 | -10.7% [at 57.5 µM] | –
Cc1ccccc1N=Nc1ccc(O)c2ncccc12 | – | 7.94 µM (active)
COc1ccc(C)cc1NC(=O)CSc1ccc(-c2ccccn2)nn1 | – | 12.6 µM (active)
CCCC(=O)NC(c1ccc(C(C)C)cc1)c1ccc2cccnc2c1O (configuration not stated) | -20.8% | –
Cc1ccc(OCC(=O)c2cc(C)n(Cc3cccs3)c2C)c([N+](=O)[O-])n1 | -22.1% [at 57.5 µM] | –
Cc1occc1C(=O)N/N=C/c1c(O)ccc2ccccc12 | 29.1% [at 57.5 µM] | –
Cc1cccc2c1-c1sc(C(=O)Nc3ccccc3N3CCN(C)CC3)cc1CO2 | – | 22.4 µM (active)
O=C(O)CSc1cc(NS(=O)(=O)c2cccc([N+](=O)[O-])c2)c2ccccc2c1O | -27.2% | –
COc1cc(C)c(C(=O)CC(=O)c2c(C)cc(OC)cc2C)c(C)c1 | 5.25% | –
CCOC(=O)C1=CCN(S(=O)(=O)c2ccc(C)cc2)C1c1cccc(Cl)c1 (configuration not stated) | -18.3% [at 57.5 µM] | –
O=[N+]([O-])c1ccc(O)c(/C=N\N=C2c3ccccc3-c3ccccc32)c1 | – | 10 µM (active)
C=CCn1c(C)c(/C=C/c2cc[n+](C)cc2)c2ccccc21 | 5.96% | –
CC(C)C(CCNCc1ccccn1)c1ccc(Cl)cc1 (configuration not stated) | 5.83% [at 57.5 µM] | –
COc1cc(OC)c(OC)cc1/C=C1\CC(C)C/C(=C\c2cc(OC)c(OC)cc2OC)C1=O (configuration not stated) | -29.6% [at 57.5 µM] | –

Compound | activity change, negative = cytotoxicity | Potency
O=[N+]([O-])c1c(Nc2ccccn2)cc(Cl)c2nonc12 | – | 11.2 µM (active)
O=C(Nc1nc(-c2ccccn2)cs1)c1ccc(F)c(S(=O)(=O)N2CCOCC2)c1 | – | 5.01 µM (active)
NS(=O)(=O)c1ccc(N2N=C(c3ccccc3)CC2c2ccc(F)cc2)cc1 (configuration not stated) | 12.7% | –
COc1ccc(O)c(/C=N/NC(=O)c2ccc(OCc3cccc(Br)c3)cc2)c1 | -22.1% | –
COC(=O)N/N=C/c1cn(CC(C)COc2ccccc2)c2ccccc12 (configuration not stated) | -15.3% [at 57.5 µM] | –
O=C(NNc1nc2ccc(Cl)cc2s1)c1cc(-c2cccs2)nc2ccccc12 | -18.1% | –
CCc1nc2c(OCc3ccc(Cl)cc3Cl)cccn2c1N(C=O)Cc1ccc(OC)cc1 | -29.4% | –
CC1=C(CC[C@@H](C)CO)OC2CC3C4CCC5CC(O)CCC5(C)C4CC(=O)C3(C)C12 (some centres not stated) | -24.2% | –
CC(Sc1ccc(Cl)cc1)C(=O)NNC(=O)c1ccccc1O (configuration not stated) | -6.65% | –
CC(C)c1cccc(C(C)C)c1Nc1cn[nH]c1 | -15.4% | –
CCc1ccc(CNC(=O)c2cc3c(C)nc4ccccc4c3o2)cc1 | 16.5% [at 57.5 µM] | –
Cc1ccc(-c2ccc(/C=N/c3ncn[nH]3)o2)cc1Cl | -27.7% | –
O=C(Oc1c(CN2CCOCC2)cc(Cl)c2cccnc12)c1ccccc1 | -15.7% | –
Cn1c(=O)c2c(nc(SCCN3CCOCC3)n2Cc2cccc3ccccc23)n(C)c1=O | 3.04% | –
OC(CNCCc1ccccc1)COc1ccc(OCC(O)CNCCc2ccccc2)cc1 (configuration not stated) | – | 28.2 µM (active)
COC(=O)c1c(C)oc2ccc(N(C(=O)c3ccncc3)S(=O)(=O)c3ccc(C)cc3C)cc12 | -27.7% | –
O=C(c1ccc(Cl)s1)N1CCN(c2nc3ccccc3s2)CC1 | 8.44% | –
CCN(CCCn1c(=S)[nH]c2ccc(N3CCOCC3)cc2c1=O)c1ccccc1 | 19.1% | –
N#C/C(=N\Nc1cccc([N+](=O)[O-])c1)C(=O)c1ccc(Br)cc1 | – | 2.24 µM (active)
Cc1cc(C)nc(/N=C(\N)Nc2ccc(C(C)C)cc2)n1 | -6.78% | –
O=C(CSc1nc2ncc(Br)cc2[nH]1)Nc1ccccc1-c1ccccc1 | -18.9% [at 57.5 µM] | –
CCN(c1ccccc1)S(=O)(=O)c1ccc(C(=O)N(CCCN(C)C)c2nc3c(C)cccc3s2)cc1 | – | 28.2 µM (active)
Cc1ccc(S(=O)(=O)c2c(N)n(CC3CCOC3)c3nc4ccccc4nc23)cc1 (configuration not stated) | -8.96% | –
COc1cccc(C(=O)NC2CC3CCCC(C2)N3CC(=O)Nc2ccccc2C(F)(F)F)c1 (configuration not stated) | -15.7% [at 57.5 µM] | –
Nc1nc(NCCCN2CCOCC2)nc(Nc2cccc(Cl)c2)c1[N+](=O)[O-] | -19.8% | –

Compound | activity change, negative = cytotoxicity | Potency
Cn1nc(C(=O)N2CCN(c3ccc(Cl)cc3)CC2)c2c1-c1ccccc1S(=O)(=O)C2 | 10.7% | –
Oc1ccc(Cl)c2cccnc12 | 25% [at 57.5 µM] | –
CC(C)COCc1ccc(O)c2ncccc12 | -13.8% | –
O=C(NCc1ccco1)c1ccc(-c2cccc(Cl)c2)o1 | -7.88% [at 57.5 µM] | –
O=C(CN1C(=O)c2ccccc2S1(=O)=O)N1CCc2ccccc21 | 2.08% | –
Cc1c(C(=O)NCc2ccc(Cl)c(Cl)c2)sc(=O)n1Cc1ccc(S(C)(=O)=O)cc1 | -12.2% | –
O=C(Nc1ccccc1NC(=O)NC1CCCCC1)NC1CCCCC1 | – | 20 µM (active)
COc1ccc(CNC(=O)CSc2nc(-c3ccccc3)cc(-c3cccs3)c2C#N)cc1 | -20.3% | –
Cc1cc(C)c2c(c1)/C(=C/C(=O)c1ccc(Br)s1)C(=O)N2 | – | 3.16 µM (active)
CCN1CCS/C1=C\C=C\C1=[N+](CC)CCS1 | – | 15.8 µM (active)
CCCCCC(=O)N/N=C(\C)c1ccccn1 | -20.9% | –
OC1(c2ccc(Br)cc2)CCNCC1 | -7.05% | –
N=c1ccn(CC(=O)c2ccc(-c3ccccc3)cc2)cc1 | -17.4% | –
COCCCn1c(-c2ccc(S(=O)(=O)N3CCOCC3)cc2)csc1=Nc1ccccc1 | 2.74% | –
Cc1ccc(N=Nc2ccc(O)c3ncccc23)cc1 | – | 10 µM (active)
CCCCn1c2ccc(F)cc2c2nnc(NN)nc21 | – | 14.1 µM (active)
C/C(=N\N=C(N)N)c1ccc(Cl)cc1Cl | -11.9% [at 57.5 µM] | –
NC(=O)c1cc([N+](=O)[O-])ccc1NCc1ccc(N)cc1 | – | 22.4 µM (active)
Cc1ccnc(NC(=O)C2CCN(S(=O)(=O)c3c(C)c(C)cc(C)c3C)CC2)c1 | – | 15.8 µM (active)
Cc1cc(NC(=O)CSc2nccn2-c2cccc(C)c2C)no1 | -8.06% | –
CN(C)C(CNC(=O)c1cccc(S(=O)(=O)N2CCN(c3ccc(F)cc3)CC2)c1)c1ccccc1 (configuration not stated) | -28.6% [at 57.5 µM] | –
CCN1CCN(C(=S)c2ccc(-c3ccccc3)cc2)CC1 | -13.5% [at 57.5 µM] | –
O=C1C=C(Nc2ccccc2O)c2ccccc2C1=O | – | 20 µM (active)
N#Cc1ccccc1NC(=O)C1SC(=Nc2ccccc2)C(C(=O)Nc2ccc(Cl)cc2)=C1N (configuration not stated) | -3.29% | –
NC(=O)C1CCN(C2=C(Cl)C(=O)c3ccccc3C2=O)CC1 | 24.5% [at 57.5 µM] | –

Compound | activity change, negative = cytotoxicity | Potency
CCCCCn1c(=O)c2ccccc2n2c(CCl)nnc12 | – | 14.1 µM (active)
NNc1ncnc2scc(-c3ccc(Cl)cc3)c12 | -15% [at 57.5 µM] | –
CC(=O)c1ccc(N2CCN(CC(O)COC(c3ccccc3)c3ccccc3)CC2)cc1 (configuration not stated) | -1.22% | –
O=C(N/N=C1\CCCc2c1[nH]c1ccc(Cl)cc21)c1ccncc1 | 8.93% [at 57.5 µM] | –
Cc1ccccc1Oc1cc(NC(=O)CCCn2nc(C)c([N+](=O)[O-])c2C)cc([N+](=O)[O-])c1 | -13% | –
O=C(CSc1nnc(-c2ccc(Br)cc2)o1)Nc1cccc(C(=O)O)c1 | 24.3% [at 57.5 µM] | –
O=C(NCCc1csc(-c2cccnc2)n1)c1cccc(Cl)c1 | -14.5% [at 57.5 µM] | –
COc1cccc2c1C(=O)c1c(O)c3c(c(O)c1C2=O)C[C@](O)(C(C)=O)C[C@H]3O[C@@H]1C[C@@H](N)[C@@H](O)[C@@H](C)O1 | – | 0.891 µM (active)
COC(=O)C1=C(C)N(Cc2ccccc2)C(=NCCc2cccnc2)N[C@H]1c1ccc(Br)cc1 | – | 20 µM (active)
O=C(CSc1ccc2ccccc2c1)Nc1nc2ccccc2[nH]1 | 4.28% | –
Oc1c(C(Nc2cccc(C(F)(F)F)c2)c2cccnc2)ccc2cccnc12 (configuration not stated) | -27.3% [at 57.5 µM] | –
CC(C)=CCc1c(O)cc2oc3c(CC=C(C)C)c(O)c(O)c(CC=C(C)C)c3c(=O)c2c1O | -26.9% | –
Cc1ccc2nc(SCc3ccc([N+](=O)[O-])cc3)[nH]c2c1 | -7.46% | –
CN(C)CCNC(=O)c1cccc(-c2cnc3c(NC=O)cc(-c4cccs4)cn23)c1 | -19.3% [at 57.5 µM] | –
CCC(=O)NC(c1ccco1)c1cc(Cl)c2cccnc2c1O (configuration not stated) | -15% | –
CC(=O)c1sc(C(C)(C)C)cc1NC(=O)/C=C/C(=O)O | -3.54% [at 57.5 µM] | –
O=S(=O)(Cc1cc(NCc2ccccc2)nc(-c2ccccn2)n1)c1ccccc1 | -10.2% [at 57.5 µM] | –
CCN1CCN(CCNC(=O)c2ccc(/C=C3/Sc4ccccc4N(Cc4cccc(C)c4)C3=O)cc2)CC1 | -10.5% [at 57.5 µM] | –
OC(c1ccc(Cl)cc1)c1ncc(-c2cccc(C(F)(F)F)c2)[nH]1 (configuration not stated) | 6.35% | –
C=CCc1cccc(/C=N/NC(=O)CNc2ccccc2)c1O | -12.7% | –
Cc1ccccc1NC(=O)CSc1n[nH]c(-c2ccccn2)n1 | – | 20 µM (active)
OC(c1ccccc1)(c1nc(-c2ccc3ccccc3c2)cs1)C(F)(F)F (configuration not stated) | 11% | –
